The assay relates to HIV-1 nucleocapsid protein NCp7 (binding to TG oligonucleotide). The assay can be described thus: HIV Nucleocapsid (AID 346).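 Note: potency is for inhibitors that block NC binding and lower polarization.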 As to conditions: HIV-1 NC / fluorescein-TGTGTGTG probe, fluorescence polarization. In short, it runs like this: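 Fluorescence polarization binding of 100 nM HIV-1 NC to 10 nM fluorescein-labelled TG4xF oligonucleotide. Buffer was Hepes pH 7.5 with 250mM NaCl, 1uM ZnCl2, TCEP and 2-mercaptoethanol. Compounds were incubated 1 hr at room temperature before the read.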

Data on 120 molecules can be found in PubChem BioAssay (NCATS).

Each structure is given as a SMILES string. A number with no mark means an inactive call. The rule behind the calls is not given here. Some results are limits rather than exact numbers.
Potency is the fitted concentration of half-maximal effect.

As for `COc1cccc(Cn2c(=O)c(CCc3ccccc3)nc3cnc(N(C)C)nc32)c1`, the Potency is greater than 4 µM. For the molecule `c1cncc(-c2ccc3ncnc(NC4CCNCC4)c3c2)c1`, the Potency is greater than 20 µM. Next, `N#Cc1cccc(-c2cncnc2NCCc2cnc[nH]2)c1`: greater than 20 µM.

Regarding `COC(=O)N1CCC2(CCN(C(=O)Nc3ccc(OC)cc3)CC2)CC1`, the Potency was greater than 20 µM. In the case of `CS(=O)(=O)Nc1cccc(-c2nc(NCc3ccccc3)c3ccccc3n2)c1` it was greater than 20 µM. For `Cn1cc(-c2nc3cnc(N4CCNCC4)nc3n(CCC#N)c2=O)c2ccccc21`, the Potency was greater than 20 µM.

As to `CS(=O)(=O)N1CCC2(CCCN(c3ccccn3)C2)CC1`, the Potency is greater than 20 µM.

As for `COc1cccc(Cn2c(=O)c(C)nc3cnc(Oc4cccc(Cl)c4)nc32)c1`, the Potency was greater than 20 µM.

With `O=c1c(-c2ccc(F)cc2)nc2cncnc2n1Cc1ccccc1`, the Potency is greater than 20 µM. In the case of `CN1CCN(c2ncc3nc(-c4cc(F)cc(F)c4)c(=O)n(CCc4ccccc4)c3n2)CC1` it was greater than 20 µM; in that of `CC(=O)N1CCC2(CC1)CN(c1cccc(-c3ccccc3)c1)C2`, greater than 20 µM. Next, `COCC(=O)N1CCC[C@@]2(CCN(Cc3cc(C(F)(F)F)cc(C(F)(F)F)c3)C2)C1`: greater than 20 µM; `O=c1cnc2cnc(Oc3cccc(Cl)c3)nc2n1CCc1ccccc1`: greater than 20 µM; `COc1ccccc1CNc1nc(-c2ccc(N(C)C)cc2)nc2ccccc12`: greater than 20 µM. Regarding `O=C(Oc1ccccc1)N1CCC2(CC1)CN(c1ccccn1)C2`, the Potency is greater than 20 µM. On to `CN1CCN(c2ncc3nc(-c4ccc(Cl)cc4)c(=O)n(Cc4ccc(F)cc4)c3n2)CC1`, for which the Potency was greater than 20 µM. Consider `O=C(c1ccncc1)N1CCC2(CC1)CN(Cc1cc(C(F)(F)F)cc(C(F)(F)F)c1)C2`, for which the Potency is greater than 20 µM.

`Cc1cccc(CNc2cc(-c3c(C)noc3C)ncn2)c1`: the Potency is greater than 20 µM. In the case of `COc1ccc(NC(=O)N2CCCC3(CCN(C(=O)c4csnn4)CC3)C2)cc1`, the Potency is greater than 20 µM. Next, `COc1ccc(CNc2ncncc2-c2ccc3c(c2)OCO3)c(OC)c1`: greater than 20 µM; `COc1ccc(-n2c(=O)c(-c3ccccc3)nc3cnc(N4CCNCC4)nc32)cc1`: greater than 20 µM; `COc1cccc(-c2nccc(-n3ccnc3)n2)c1`: greater than 20 µM. In the case of `O=c1cnc2cnc(N3CCNCC3)nc2n1C1CC1` it was greater than 20 µM; in that of `CC(=O)N1CCC2(CCN(Cc3nccs3)CC2)CC1`, greater than 20 µM. As for `FC(F)(F)c1ccccc1-c1ccc2ncnc(NC3CCNCC3)c2c1`, the Potency is greater than 20 µM. Next, `CN(C)C(=O)c1ccc(-c2ccc3ncnc(NCCN4CCOCC4)c3c2)cc1`: greater than 20 µM; `COc1ccc(Oc2ncc3ncc(=O)n(Cc4cccs4)c3n2)cc1`: greater than 20 µM. Next, `COc1ccc(-n2c(=O)c(-c3cccs3)nc3cnc(N(C)C)nc32)cc1`: greater than 4 µM; `COc1ccc(NC(=O)N2CC3(CCN(C(=O)c4c(C)noc4C)CC3)C2)cc1`: greater than 20 µM.

In the case of `COc1ccc(-n2c(=O)c(-c3cc(F)cc(F)c3)nc3cnc(N(C)C)nc32)cc1`, the Potency is greater than 20 µM. Regarding `CS(=O)(=O)N1CCC[C@@]2(CCN(Cc3ccc(C#N)cc3)C2)C1`, the Potency is greater than 20 µM. Next, `COCCn1c(=O)cnc2cnc(Nc3ccccc3)nc21`: greater than 4 µM; `N#CCCn1c(=O)c(CCc2ccccc2)nc2cnc(Oc3cccc(Cl)c3)nc21`: greater than 20 µM; `CN(C)C(=O)c1ccc(-c2cc(NCc3ccccc3)ncn2)cc1`: greater than 20 µM. Next, `COCCn1c(=O)c(-c2cn(C)c3ccccc23)nc2cnc(Oc3cccc(Cl)c3)nc21`: greater than 20 µM; `Cn1cccc1C(=O)N1CCC[C@@]2(CCN(c3ccccc3)C2)C1`: greater than 20 µM; `CS(=O)(=O)N1CCC2(CCN(c3cccc(-c4ccccc4)c3)CC2)CC1`: greater than 20 µM. Regarding `COc1ccc2[nH]cc(CCNc3ccnc(-c4cccc(NS(C)(=O)=O)c4)n3)c2c1`, the Potency is greater than 20 µM. Next, `COc1cccc(-c2ccc3ncnc(NCCNC(C)=O)c3c2)c1`: greater than 20 µM. In the case of `COc1ccccc1CN1CC2(CCN(C(=O)c3cnccn3)CC2)C1` it was greater than 20 µM. Regarding `Cc1cccc(CNc2cc(-c3cccc(NS(C)(=O)=O)c3)ncn2)c1`, the Potency is greater than 20 µM. In the case of `COc1cccc(Cn2c(=O)c(C)nc3cnc(N(C)C)nc32)c1` it was greater than 4 µM. `COc1ccccc1CN1CC2(CCN(C(=O)c3cc(C(F)(F)F)cc(C(F)(F)F)c3)CC2)C1`: the Potency is greater than 20 µM. Next, `CNc1ccnc(-c2ccccc2C)n1`: greater than 20 µM. As to `N#Cc1cccc(-c2nccc(-n3ccnc3)n2)c1`, the Potency was greater than 20 µM. As to `COC(=O)N1CCC2(CCN(Cc3ccc(C#N)cc3)CC2)CC1`, the Potency is greater than 20 µM. `Cc1noc(C)c1-c1ccc2ncnc(NC3CC3)c2c1`: the Potency is greater than 20 µM. In the case of `COc1ccc(C(=O)N2CCC3(CCCN(C(c4ccccc4)c4ccccc4)C3)CC2)cc1`, the Potency is greater than 20 µM.

For the molecule `COc1ccc(CNc2ncnc3ccc(-c4ccccc4OC)cc23)c(OC)c1`, the Potency was greater than 20 µM.

Consider `CN(C)Cc1ccccc1-c1ccc2ncnc(NCc3cccs3)c2c1`, for which the Potency was greater than 20 µM. Next, `COc1ccccc1-c1cncnc1Nc1ccccc1`: greater than 20 µM; `O=C(Nc1cccc(F)c1)N1CCC2(CC1)CCN(C(=O)c1csnn1)CC2`: greater than 20 µM.

For the molecule `COc1ccccc1CNc1ncnc2ccc(-c3cccc(C#N)c3)cc12`, the Potency was greater than 20 µM. Consider `COCC(=O)N1CCC[C@@]2(CCN(c3ccccc3)C2)C1`, for which the Potency was greater than 20 µM. In the case of `COc1ccc2[nH]cc(CCNc3ncncc3-c3ccc4c(c3)OCO4)c2c1`, the Potency is greater than 20 µM. Next, `CN(C)c1ncc2nc(-c3ccccc3)c(=O)n(Cc3cccs3)c2n1`: greater than 20 µM; `COc1cccc(Cn2c(=O)c(-c3cccc(F)c3)nc3cncnc32)c1`: greater than 20 µM; `COc1ccc(-n2c(=O)cnc3cnc(N4CCN(C)CC4)nc32)cc1`: greater than 20 µM.

In the case of `O=C(c1cnccn1)N1CCC2(CCCN(C(c3ccccc3)c3ccccc3)C2)CC1`, the Potency was greater than 20 µM. In the case of `CC(=O)NCCNc1ncncc1-c1ccccc1C` it was greater than 20 µM; in that of `CN1CCN(c2ncc3nc(-c4ccc(Cl)cc4)c(=O)n(C)c3n2)CC1`, greater than 20 µM; in that of `O=C(c1cccc(F)c1)N1CCC[C@@]2(CCN(Cc3ccccc3)C2)C1`, greater than 20 µM. Next, `CC(=O)NCCNc1ncnc2ccc(-c3ccccc3C)cc12`: greater than 20 µM. Next, `Cn1c(=O)c(-c2ccc(F)cc2)nc2cnc(Oc3ccccc3)nc21`: greater than 20 µM.

Consider `COc1ccc(-c2nc3cnc(OC)nc3n(CCC#N)c2=O)cc1`, for which the Potency was greater than 20 µM. In the case of `CC(=O)N1CCC[C@@]2(CCN(Cc3ccc(C#N)cc3)C2)C1` it was greater than 20 µM; in that of `COCC(=O)N1CCC[C@@]2(CCN(c3ccccn3)C2)C1`, greater than 20 µM.

Turning to `COc1ccc(-n2c(=O)c(C)nc3cncnc32)cc1`, the Potency was greater than 20 µM. In the case of `CCNc1ncc2nc(-c3ccc(F)cc3)c(=O)n(-c3ccc(OC)cc3)c2n1` it was greater than 4 µM; in that of `COc1ncc2nc(CCc3ccccc3)c(=O)n(C)c2n1`, greater than 20 µM. Consider `CS(=O)(=O)N1CCC2(CC1)CN(c1cccc(-c3ccccc3)c1)C2`, for which the Potency was greater than 20 µM. On to `Cc1cnc(CNc2ccnc(-c3ccc(C(=O)N(C)C)cc3)n2)cn1`, for which the Potency is greater than 20 µM.

Regarding `COCC(=O)N1CCC2(CCCN(c3cccc(-c4ccccc4)c3)C2)CC1`, the Potency is greater than 20 µM.

In the case of `COc1ccccc1-c1cc(-n2ccnc2)ncn1`, the Potency was greater than 20 µM. Take `CCNc1ncc2nc(C)c(=O)n(C3CC3)c2n1`: the Potency was greater than 20 µM. Turning to `CCNc1ncc2nc(-c3ccc(F)cc3)c(=O)n(C)c2n1`, the Potency was greater than 20 µM. In the case of `COCCNc1ncnc2ccc(-c3ccccc3C)cc12`, the Potency is greater than 20 µM. Next, `Cc1noc(C)c1-c1ccc2ncnc(NCc3cccs3)c2c1`: greater than 20 µM; `CN1CCN(c2ncc3nc(-c4cn(C)c5ccccc45)c(=O)n(C)c3n2)CC1`: greater than 20 µM; `O=c1c(-c2ccc(Cl)cc2)nc2cnc(N3CCOCC3)nc2n1CCc1ccccc1`: greater than 4 µM. For the molecule `COc1ccc(C(=O)N2CCC3(CC2)CCN(c2ccncc2)CC3)cc1`, the Potency was greater than 20 µM. In the case of `O=C(c1csnn1)N1CCC2(CCCN(c3cccc(-c4ccccc4)c3)C2)CC1` it was greater than 20 µM. In the case of `COc1cccc(Nc2ncc3ncc(=O)n(Cc4ccc(F)cc4)c3n2)c1` it was greater than 20 µM. For the molecule `COc1ccc(NC(=O)N2CC3(CCN(C(C)=O)CC3)C2)cc1`, the Potency was greater than 20 µM. Regarding `O=c1c(-c2ccccc2)nc2cnc(N3CCNCC3)nc2n1-c1ccccc1`, the Potency is greater than 20 µM. Next, `COc1ccc(CNc2ccnc(-c3ccccc3C(F)(F)F)n2)c(OC)c1`: greater than 20 µM; `Cn1c(=O)c(-c2ccccc2)nc2cnc(N3CCNCC3)nc21`: greater than 20 µM.

Take `O=C(c1cc(C(F)(F)F)cc(C(F)(F)F)c1)N1CCC2(CC1)CN(c1ccncc1)C2`: the Potency is greater than 20 µM. In the case of `CN(C)c1nc(-c2ccccc2C(F)(F)F)nc2ccccc12`, the Potency was greater than 20 µM.

As for `CCNc1ncc2nc(-c3ccc(Cl)cc3)c(=O)n(CCC#N)c2n1`, the Potency is greater than 20 µM.

Turning to `Cc1noc(C)c1-c1cncnc1-n1ccnc1`, the Potency is greater than 20 µM. In the case of `Cc1nc2cnc(Nc3ccccc3)nc2n(C2CC2)c1=O` it was greater than 20 µM. In the case of `Cc1nc2cnc(Nc3ccccc3)nc2n(CCc2ccccc2)c1=O`, the Potency was greater than 20 µM. As to `CN(C)C(=O)c1ccc(-c2ccc3ncnc(Nc4ccc(F)cc4)c3c2)cc1`, the Potency is greater than 20 µM. For the molecule `c1ccc(CNc2ncncc2-c2ccc3c(c2)OCO3)cc1`, the Potency was greater than 20 µM. In the case of `N#Cc1cccc(NC(=O)N2CC[C@@]3(CCCN(C(=O)c4csnn4)C3)C2)c1` it was greater than 20 µM. In the case of `COc1ccccc1CCn1c(=O)c(-c2cc(F)cc(F)c2)nc2cncnc21` it was greater than 20 µM. Turning to `Cc1nc2cnc(Oc3ccccc3)nc2n(CCc2ccccc2)c1=O`, the Potency is greater than 20 µM. In the case of `COc1cccc(-c2cc(NCc3cccc(C)c3)ncn2)c1` it was greater than 20 µM; in that of `COc1ccc(Oc2ncc3nc(-c4ccc(Cl)cc4)c(=O)n(CCC#N)c3n2)cc1`, greater than 20 µM; in that of `O=S(=O)(c1ccccc1)N1CCC[C@@]2(CCN(C(c3ccccc3)c3ccccc3)C2)C1`, greater than 20 µM.

With `COC(=O)N1CCC2(CC1)CN(c1ccncc1)C2`, the Potency was greater than 20 µM.

Consider `CN(Cc1ccco1)c1ccnc(-c2ccccc2C(F)(F)F)n1`, for which the Potency was greater than 20 µM.

For `O=C(c1cc(C(F)(F)F)cc(C(F)(F)F)c1)N1CCC2(CC1)CCN(c1ncccn1)CC2`, the Potency is greater than 20 µM. `COc1cccc(-c2nc(NCc3cccnc3)c3ccccc3n2)c1`: the Potency is greater than 20 µM. With `COc1cccc(-c2nc(Nc3ccncc3)c3ccccc3n2)c1`, the Potency is greater than 20 µM.

As for `c1ccc2c(Nc3ccncc3)nc(-c3ccoc3)nc2c1`, the Potency was greater than 20 µM. In the case of `O=c1cnc2cnc(N3CCOCC3)nc2n1C1CC1` it was greater than 20 µM; in that of `O=c1c(-c2cccs2)nc2cnc(Oc3ccccc3)nc2n1Cc1cccs1`, greater than 20 µM.

On to `COCCn1c(=O)c(-c2cccs2)nc2cnc(Oc3ccccc3)nc21`, for which the Potency is greater than 20 µM.

`COc1ccc(CNc2ncncc2-c2ccccc2CN(C)C)c(OC)c1`: the Potency was greater than 20 µM.

Take `COc1ccc2[nH]cc(CCNc3nc(-c4cccnc4)nc4ccccc34)c2c1`: the Potency is greater than 20 µM. Next, `CS(=O)(=O)N1CCC2(CCN(c3ccccn3)CC2)CC1`: greater than 20 µM; `O=C(c1cnccn1)N1CCC2(CC1)CN(c1ccncc1)C2`: greater than 20 µM. In the case of `Clc1ccccc1-c1cncnc1NCc1cccs1` it was greater than 20 µM; in that of `CN(Cc1ccco1)c1ncncc1-c1ccccc1Cl`, greater than 20 µM.

Turning to `O=S(=O)(c1ccccc1)N1CCC2(CCCN(c3cccc(-c4ccccc4)c3)C2)CC1`, the Potency was greater than 20 µM. In the case of `O=C(Nc1ccccc1)N1CCC2(CC1)CCN(S(=O)(=O)c1ccccc1)CC2`, the Potency was greater than 20 µM. Regarding `O=C(c1csnn1)N1CCC2(CCCN(c3ccncc3)C2)CC1`, the Potency was greater than 20 µM. Regarding `Clc1ccccc1-c1cc(NCc2cccnc2)ncn1`, the Potency was greater than 20 µM.
